Reference: PubChem BioAssay (EPA / NIEHS)
Where “and” joins values, the source holds several entries; their conditions need not be identical. Equal entries are not always repeated. Records with an inconclusive call do not appear. Where a structure was tested more than once in an assay, its records may differ in their call. Calls of active or inactive are those of the source. The calls were made as follows, unless noted: active = hit-call score of the fitted dose curve at least 0.9, where 1 is the maximum; inconclusive = response in the unintended direction; inactive = score below 0.9.

Tests used:
[1] = target: Cellular tumor antigen p53 (Homo sapiens) (UniProt P04637); test: TOX21_p53_BLA_p4_ratio: Tox21 HCT-116 p53 Agonism Beta-lactamase Assay, Ratio, Phase 4 (AID 2283601)
Method in brief: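 HCT-116 p53 beta-lactamase reporter cells (4000/well) preincubated 5 h, then compound (217-fold dilution of DMSO stock) for 16 h at 37C. CCF4-AM substrate added 2 h at room temperature; 460/530 nm emission ratio fitted upward versus DMSO.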

[2] = system: Thyroperoxidase (TPO), gene 54314; test: CCTE_Simmons_AUR_rTPO: CCTE's Amplex UltraRed Assay for Thyroperoxidase (TPO) Inhibition, Simmons Lab (AID 2283662);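 as to AC50: potency for loss of signal meaning inhibition of peroxidase activity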
Method in brief: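 Cell-free peroxidase activity assay using rat thyroid gland microsomes with excess H2O2 (300 uM) and 25 uM Amplex UltraRed. Compounds tested from 5 nM to 87.5 uM; fluorescence measured after 30 min at 37C, analysed relative to DMSO baseline.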

[3] = CCTE_Simmons_CellTiterGLO_HEK293T: Viability Assessment in CCTE's Assays for Thyroperoxidase (TPO) Inhibition, Simmons Lab (AID 2283665);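 as to AC50: cells exposed to compound for 24 h before readout; actives reduce ATP signal below DMSO vehicle meaning cytotoxicity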
Method in brief: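 Luminescent ATP readout (CellTiter-Glo, 20 min at room temperature) after 24 hr exposure of HEK293T cells to 5 nM–87.5 uM final compound; signal loss relative to DMSO vehicle indicated cytotoxicity; dichlone titrated as positive control.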

[4] = ACEA_AR_agonist_AUC_viability: ACEA Biosciences xCELLigence Real-Time Cell Analysis on Androgen Receptor Agonism for Viability (AID 2283775);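 as to AC50: viability read 80 hours after compound addition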
Method in brief: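 Viability endpoint from xCELLigence impedance in 22Rv1 prostate cells at 80 h. Eight-point series, 100 uM maximum final.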

[5] = ACEA_AR_antagonist_AUC_viability: ACEA Biosciences xCELLigence Real-Time Cell Analysis on Androgen Receptor Antagonism for Viability (AID 2283776);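 also: 22Rv1 human prostate cancer cells growing on impedance electrode plates; area under impedance growth curve at 80 h after dosing as viability; hits lower the growth signal relative to DMSO meaning cytotoxicity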
Method in brief: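 22Rv1 prostate cells, continuous dosing up to 100 uM final (0.5% DMSO max), duplicate plates. Growth measured by impedance; AUC at 80 h, loss of signal vs DMSO.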

[6] = ACEA_ER_AUC_viability: ACEA Biosciences xCELLigence Real-Time Cell Analysis on Estrogen Receptor Agonism for Viability (AID 2283782);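 also: hit means loss of impedance signal meaning reduced cell growth or viability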
Method in brief: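 Read-out: real-time electrical impedance (RT-CES) area under curve, loss of signal taken as reduced viability, normalized to DMSO baseline. T-47D cells, charcoal-stripped serum medium, compounds up to 100 uM final, continuous exposure, 80 h.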

[7] = CEETOX_H295R_MTT_cell_viability: Viability Assessment in the CeeTox HT-H295R MTT Assay (AID 2283718; active = hit-call score of the fitted dose curve at least 0.9, where 1 is the maximum; inactive = score below 0.9)
Method in brief: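 Human H295R adrenal cells, prestimulated 48 h with 10 uM forskolin, were exposed 48 h to chemicals in 0.1% DMSO. Viability was measured in the same wells by MTT (0.5 mg/ml, 4 h, 37 C), absorbance 570/650 nm, as percent of controls.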

[8] = STM_H9_OrnCyssISnorm_ratio: Stemina devTOX quickPredict H9 human embryonic stem cell (hESC)-based Assay for Ornithine (ORN):Cystine (CYSS) Ratio (AID 2283714)
Method in brief: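 UPLC-HRMS of spent media: ORN/CYSS ratio of internal-standard-normalized percentages, DMSO (0.1%) baseline. Pluripotent H9 hESCs, 72h exposure, daily re-dosing with fresh media; last 24h media collected.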

AR (gene 367) = AR (gene 367) (UniProt P10275); test: ACEA_AR_agonist_80hr: ACEA Biosciences xCELLigence Real-Time Cell Analysis on Androgen Receptor Agonism for Proliferation (AID 2283783);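 also: hits increase impedance growth signal above DMSO baseline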
Method in brief: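 Impedance (RT-CES) growth signal at 80 h post-dose; 22Rv1 cells, 8-pt 1:4 series, top 100 uM final, DMSO ≤0.5%; duplicate plates; gain-of-signal fit relative to DMSO baseline.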

Cellular tumor antigen p53 (Homo sapiens), sequence (P04637 whole entry, looked up): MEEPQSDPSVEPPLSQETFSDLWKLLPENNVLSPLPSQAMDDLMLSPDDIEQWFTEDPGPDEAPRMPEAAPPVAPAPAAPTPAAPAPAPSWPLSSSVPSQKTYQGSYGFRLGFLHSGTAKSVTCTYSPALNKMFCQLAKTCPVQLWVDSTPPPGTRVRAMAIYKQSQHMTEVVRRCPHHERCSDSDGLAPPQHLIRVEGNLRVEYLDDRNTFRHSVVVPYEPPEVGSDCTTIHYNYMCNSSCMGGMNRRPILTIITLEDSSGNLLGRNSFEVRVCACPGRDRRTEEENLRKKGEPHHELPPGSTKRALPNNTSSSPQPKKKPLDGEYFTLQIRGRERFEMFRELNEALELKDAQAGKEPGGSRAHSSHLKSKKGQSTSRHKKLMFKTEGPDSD
AR (gene 367), sequence (P10275 whole entry, looked up): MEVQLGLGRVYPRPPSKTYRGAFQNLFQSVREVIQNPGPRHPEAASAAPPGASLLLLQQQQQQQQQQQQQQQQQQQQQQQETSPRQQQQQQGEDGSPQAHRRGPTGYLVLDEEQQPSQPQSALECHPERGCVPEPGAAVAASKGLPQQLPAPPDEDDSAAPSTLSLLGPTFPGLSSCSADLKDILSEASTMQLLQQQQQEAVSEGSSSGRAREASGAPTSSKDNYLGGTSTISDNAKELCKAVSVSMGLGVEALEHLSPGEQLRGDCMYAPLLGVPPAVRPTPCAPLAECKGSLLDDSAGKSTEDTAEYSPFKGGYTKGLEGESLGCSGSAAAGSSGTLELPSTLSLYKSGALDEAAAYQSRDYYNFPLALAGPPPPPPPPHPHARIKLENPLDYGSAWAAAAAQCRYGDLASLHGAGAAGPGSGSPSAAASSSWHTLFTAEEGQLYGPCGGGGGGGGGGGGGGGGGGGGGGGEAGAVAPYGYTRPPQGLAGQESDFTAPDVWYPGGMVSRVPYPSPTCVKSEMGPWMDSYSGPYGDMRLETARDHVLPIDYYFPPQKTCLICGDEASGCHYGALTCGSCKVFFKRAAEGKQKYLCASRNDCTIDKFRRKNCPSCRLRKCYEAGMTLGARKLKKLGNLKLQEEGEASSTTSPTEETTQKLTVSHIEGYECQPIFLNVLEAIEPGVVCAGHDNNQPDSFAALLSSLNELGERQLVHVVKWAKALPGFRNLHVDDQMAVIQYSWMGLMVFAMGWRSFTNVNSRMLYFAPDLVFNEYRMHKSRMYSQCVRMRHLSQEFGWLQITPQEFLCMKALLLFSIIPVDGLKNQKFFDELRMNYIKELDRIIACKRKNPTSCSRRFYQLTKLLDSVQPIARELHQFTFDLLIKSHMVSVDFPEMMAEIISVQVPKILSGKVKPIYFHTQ

In the case of `c1ccc2c(c1)ccc1cc3c(ccc4ccccc43)cc12`, the outcome [1] is reported as “inactive”, the outcome [2] is reported as “inactive” and the outcome [3] is reported as “inactive”. For the same compound, the AC50 [4] was 0.341 µM (active) and the AC50 [5] was 0.287 µM (active).

For `C=CC(=O)NC(C)(C)CS(=O)(=O)O`, the outcome [1] was “inactive”, the outcome [4] was “inactive” and the AC50 [6] was 11.2 µM (active).

With `NC(=O)N=NC(N)=O` the outcome [1] was “inactive”, the outcome [4] was “inactive” and the AC50 [5] was 4.59 µM (active). The outcome [6] was “inactive”.

With `O=C(Nc1ccccc1SSc1ccccc1NC(=O)c1ccccc1)c1ccccc1` the AC50 [1] was 65.5 µM (active) and 56.9 µM (active), the outcome [7] was “inactive” and the AC50 [6] was 77.7 µM (active).

With `NC(=O)c1ccccc1O` the outcome [1] was “inactive” and the outcome [4] was “inactive”.

With `Nc1ccc(N)c(Cl)c1` the AC50 [1] was 72.1 µM (active), the outcome [1] was “inactive” and the AC50 [8] was 13.5 µM (active). The AC50 [6] was 67.8 µM (active).

For `COC(=O)c1c(C)cc(O)c(C)c1O`, the outcome [1] was “inactive”, the AC50 [2] was 11.6 µM (active) and the outcome [7] was “inactive”. The AC50 [5] was 4.23 µM (active) and the outcome [6] was “inactive”.

For `O=C1CCCCCCCCCCC(=O)OCCO1`, the outcome [1] was “inactive”, the outcome [8] was “inactive” and the AC50 [6] was 68.3 µM (active).

For `CN(C)c1ccc(N=Nc2ccccc2C(=O)O)cc1`, the outcome [1] was “inactive”, the AC50 [8] was 37.5 µM (active) and the AC50 [4] was 6.64 µM (active). The AC50 [6] was 11.8 µM (active).

In the case of `CCN(CCC#N)c1ccc(N=Nc2c(Cl)cc([N+](=O)[O-])cc2Cl)cc1`, the outcome [1] is reported as “inactive”, the AC50 [2] is reported as 37.9 µM (active) and the AC50 [3] is reported as 41.8 µM (active). The AC50 [4] was 3.43 µM (active), the AC50 [5] was 3.41 µM (active) and the outcome [6] was “inactive”.

In the case of `CCCCC/C=C\CCC=O`, the outcome [1] is reported as “inactive”, the outcome [7] is reported as “inactive” and the AC50 [4] is reported as 16.6 µM (active). For the same compound, the outcome [5] was “inactive”, the outcome [6] was “inactive” and the outcome (AR (gene 367)) was “inactive”.

With `C1CN(SSN2CCOCC2)CCO1` the outcome [1] was “inactive”, the AC50 [2] was 4.25 µM (active) and the AC50 [3] was 88.9 µM (active). For the same compound, the outcome [4] was “inactive” and the AC50 [6] was 82.4 µM (active).

In the case of `CCOC(=O)Cc1cccc2ccccc12`, the outcome [1] is reported as “inactive”, the outcome [7] is reported as “inactive” and the AC50 [6] is reported as 50 µM (active).

For `CCCCCCCC/C=C\CCCCCCCC(=O)O`, the outcome [1] was “inactive”, the outcome [4] was “inactive” and the outcome [5] was “inactive”. The AC50 [6] was 50 µM (active).

For `CCCCOCCOC(=O)COc1nc(Cl)c(Cl)cc1Cl`, the outcome [1] was “inactive”, the outcome [4] was “inactive” and the outcome [6] was “inactive”.

With `CCCCCCC1(C)CCC(=O)O1` (centres undefined) the outcome [1] was “inactive”, the AC50 [4] was 1.1 µM (active) and the outcome [5] was “inactive”.

With `CNC(=S)NN` the outcome [1] was “inactive”, the AC50 [2] was 22.5 µM (active) and the outcome [3] was “inactive”. The outcome [4] was “inactive”, the outcome [5] was “inactive” and the outcome [6] was “inactive”.
